Experimental data reported in publication PMC5349851, “Combinatorial bZIP dimers display complex DNA-binding specificity landscapes”.

Experiments:
Experiment in all cases: SELEX-seq (CSI, HT-SELEX, round 3); SELEX-seq: 1x PBS (10 mM phosphate, 137 mM NaCl, 2.7 mM KCl) pH 7.6, 2.5 mM DTT, 50 ng/ul poly dI-dC, 0.1% BSA, 50 nM biotinylated bZIP (1:3 with partner for heterodimers), 100 nM library, room temperature, 1 h, 3 rounds; high values mean tight binding
Conditions in all cases: protein: recombinant;recombinant; copies: 1;1; dsDNA, one strand shown
FOS;ATF2 = FOS;ATF2 (Homo sapiens;Homo sapiens, UniProt P01100;P15336 128-201;343-417, |)
Sequence of FOS;ATF2 (P01100 other isoform, or with tags, fused parts or gaps |, chain 1 of 2): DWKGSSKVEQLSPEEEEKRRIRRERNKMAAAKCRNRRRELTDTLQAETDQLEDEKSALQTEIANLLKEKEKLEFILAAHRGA
Sequence of FOS;ATF2 (P15336 other isoform, or with tags, fused parts or gaps |, chain 2 of 2): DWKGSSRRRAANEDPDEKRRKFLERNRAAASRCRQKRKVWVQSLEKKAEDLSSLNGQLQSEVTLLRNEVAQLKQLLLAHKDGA

FOS;DBP = FOS;DBP (Homo sapiens;Homo sapiens, UniProt P01100;Q10586 128-201;246-324, |)
Sequence of FOS;DBP (P01100 other isoform, or with tags, fused parts or gaps |): as the sequence (P01100 other isoform, or with tags, fused parts or gaps |, chain 1 of 2) above

ATF5;CEBPG = target: T1, ATF5;CEBPG (Homo sapiens;Homo sapiens, UniProt Q9Y2D1;P53567 199-275;52-130, |)
T1 sequence 1: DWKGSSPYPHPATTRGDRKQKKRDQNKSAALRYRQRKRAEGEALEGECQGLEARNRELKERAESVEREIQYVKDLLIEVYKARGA
T1 sequence 2: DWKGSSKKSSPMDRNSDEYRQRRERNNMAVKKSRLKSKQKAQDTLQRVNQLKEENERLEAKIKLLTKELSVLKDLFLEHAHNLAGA

ATF5;CEBPA = ATF5;CEBPA (Homo sapiens;Homo sapiens, UniProt Q9Y2D1;P49715 199-275;273-345, |)
ATF5;JUN = ATF5;JUN (Homo sapiens;Homo sapiens, UniProt Q9Y2D1;P05412 199-275;243-316, |)
Sequence of ATF5;JUN (P05412 other isoform, or with tags, fused parts or gaps |): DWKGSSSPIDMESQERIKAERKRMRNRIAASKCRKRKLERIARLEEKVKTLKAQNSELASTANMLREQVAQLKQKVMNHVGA

ATF5;BATF3 = target: T2, ATF5;BATF3 (Homo sapiens;Homo sapiens, UniProt Q9Y2D1;Q9NR55 199-275;26-99, |)
T2 sequence 1: T1 sequence 1
T2 sequence 2: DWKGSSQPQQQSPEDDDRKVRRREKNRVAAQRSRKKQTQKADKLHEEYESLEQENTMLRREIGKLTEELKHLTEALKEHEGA

DDIT3;CEBPG = DDIT3;CEBPG (Homo sapiens;Homo sapiens, UniProt P35638;P53567 88-169;52-130, |)
Sequence of DDIT3;CEBPG (P35638 other isoform, or with tags, fused parts or gaps |): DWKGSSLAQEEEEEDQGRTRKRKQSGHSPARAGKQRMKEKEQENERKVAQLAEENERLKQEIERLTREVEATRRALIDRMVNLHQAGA

MAFB;ATF4 = MAFB;ATF4 (Homo sapiens;Homo sapiens, UniProt Q9Y5Q3;P18848 212-305;269-346, |)
Sequence of MAFB;ATF4 (Q9Y5Q3 other isoform, or with tags, fused parts or gaps |, chain 1 of 2): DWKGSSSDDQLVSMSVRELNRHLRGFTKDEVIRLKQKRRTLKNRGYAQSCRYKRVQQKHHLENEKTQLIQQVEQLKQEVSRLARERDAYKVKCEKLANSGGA
Sequence of MAFB;ATF4 (P18848 other isoform, or with tags, fused parts or gaps |, chain 2 of 2): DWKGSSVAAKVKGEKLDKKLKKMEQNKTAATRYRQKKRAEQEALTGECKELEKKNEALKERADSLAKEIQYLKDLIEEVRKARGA

BATF2;ATF3 = target: T3, BATF2;ATF3 (Homo sapiens;Homo sapiens, UniProt Q8N1L9;P18847 8-85;77-150, |)
T3 sequence 1: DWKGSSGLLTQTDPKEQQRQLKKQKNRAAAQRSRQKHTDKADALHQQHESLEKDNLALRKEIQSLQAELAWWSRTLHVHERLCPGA
T3 sequence 2: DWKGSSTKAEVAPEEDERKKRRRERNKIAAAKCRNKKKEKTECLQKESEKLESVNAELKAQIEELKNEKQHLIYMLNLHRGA

BATF2;JUN = BATF2;JUN (Homo sapiens;Homo sapiens, UniProt Q8N1L9;P05412 8-85;243-316, |)
Sequence of BATF2;JUN (P05412 other isoform, or with tags, fused parts or gaps |): as the sequence (P05412 other isoform, or with tags, fused parts or gaps |) above

| Sequence | binding signal (FOS;ATF2) | binding signal (FOS;DBP) | binding signal (ATF5;CEBPG) | binding signal (ATF5;CEBPA) | binding signal (ATF5;JUN) | binding signal (ATF5;BATF3) | binding signal (DDIT3;CEBPG) | binding signal (MAFB;ATF4) | binding signal (BATF2;ATF3) | binding signal (BATF2;JUN) |
| --- | --- | --- | --- | --- | --- | --- | --- | --- | --- | --- |
| ATGACGCAAT | 0.00209 relative CSI intensity (max = 1) | 0.194 relative CSI intensity (max = 1) | 0.902 relative CSI intensity (max = 1) | 0.864 relative CSI intensity (max = 1) | 0.0554 relative CSI intensity (max = 1) | 0.00351 relative CSI intensity (max = 1) | 0.339 relative CSI intensity (max = 1) | 0.0526 relative CSI intensity (max = 1) | 0.00454 relative CSI intensity (max = 1) | 0.0567 relative CSI intensity (max = 1) |
| ATGACGGAAT | – | 0.0179 relative CSI intensity (max = 1) | 0.0428 relative CSI intensity (max = 1) | 0.0438 relative CSI intensity (max = 1) | – | – | 0.0328 relative CSI intensity (max = 1) | 0.014 relative CSI intensity (max = 1) | – | 0.00635 relative CSI intensity (max = 1) |
| ATGACGTAAT | 0.133 relative CSI intensity (max = 1) | 0.614 relative CSI intensity (max = 1) | 0.502 relative CSI intensity (max = 1) | 0.488 relative CSI intensity (max = 1) | 0.289 relative CSI intensity (max = 1) | 0.0199 relative CSI intensity (max = 1) | 0.437 relative CSI intensity (max = 1) | 0.108 relative CSI intensity (max = 1) | 0.00842 relative CSI intensity (max = 1) | 0.116 relative CSI intensity (max = 1) |
| CCTGACGTCA | 0.00727 relative CSI intensity (max = 1) | 0.057 relative CSI intensity (max = 1) | 0.072 relative CSI intensity (max = 1) | 0.0673 relative CSI intensity (max = 1) | 0.288 relative CSI intensity (max = 1) | 0.0107 relative CSI intensity (max = 1) | 0.0315 relative CSI intensity (max = 1) | 0.182 relative CSI intensity (max = 1) | 0.00318 relative CSI intensity (max = 1) | 0.0191 relative CSI intensity (max = 1) |
| ATGATGCAAT | – | 0.0452 relative CSI intensity (max = 1) | 0.687 relative CSI intensity (max = 1) | 0.756 relative CSI intensity (max = 1) | 0.0503 relative CSI intensity (max = 1) | 0.00117 relative CSI intensity (max = 1) | 0.574 relative CSI intensity (max = 1) | 0.0202 relative CSI intensity (max = 1) | 0.003 relative CSI intensity (max = 1) | 0.00706 relative CSI intensity (max = 1) |
| ATGACGTCAT | 1 relative CSI intensity (max = 1) | 0.887 relative CSI intensity (max = 1) | 0.529 relative CSI intensity (max = 1) | 0.516 relative CSI intensity (max = 1) | 0.742 relative CSI intensity (max = 1) | 0.681 relative CSI intensity (max = 1) | 1 relative CSI intensity (max = 1) | 0.336 relative CSI intensity (max = 1) | 0.0121 relative CSI intensity (max = 1) | 0.299 relative CSI intensity (max = 1) |
